Measured values published in PubChem BioAssay (NCI).
The panel holds about 79,000 compounds, 15% with a hit somewhere; the sample as a whole holds those more often. The source made the active and inactive calls. Cut-off read from the data, not from the text of the source: active = growth inhibition above about 70%; inactive = the rest.

Assay: NCI Yeast Anticancer Drug Screen. Data for the mlh1 rad18 strain (AID 175)
Settings: S. cerevisiae mlh1 rad18 strain growth inhibition, stronger effect = higher value
Description: Growth inhibition of yeast strains with defined genetic alterations is measured as a screen for potential anti-cancer activity. Selected strains with alterations in DNA damage repair or cell cycle control were exposed to compounds and growth inhibition was measured relative to vehicle treated controls. The strain used in this assay is mlh1 rad18

[1] = at 5.0 µM (retest, dose inferred, filed as 0.5)
[2] = at 50.0 µM (retest, dose inferred, filed as 5.0)

Row | SMILES | growth inhibition [1] | growth inhibition [2] | growth inhibition (at 50.0 µM)
1 | CCNc1ccc2c(c1)C(=O)N(OS(C)(=O)=O)C2=O | -3% (inactive) | 23% (inactive) | 97% (active)
2 | CCCCCCCCN1C(=O)c2ccccc2C1=O | -2% (inactive) | 62% (inactive) | 91% (active)
3 | Cc1ccc(S(=O)(=O)Nc2ccc3c(c2)C(O)c2ccccc2-3)cc1 (configuration not stated) | -6% (inactive) | 40% (inactive) | 91% (active)
4 | O=C1CC(=O)N(C2CCCCC2)C(=O)N1c1ccccc1S(=O)(=O)Oc1ccccc1 | 61% (inactive) | 100% (active) | 41.4% (inactive)
5 | CC(=O)N1C(=O)/C(=C\C(=O)c2ccc(Cl)cc2)c2ccccc21 | 80% (active) | 97% (active) | 80.7% (active)
6 | CC(=O)CC(=O)/C=C/c1cccs1 | 100% (active) | 100% (active) | 64.8% (inactive)
7 | CC1CCC2(C(=O)O)CCC3(C)C(=CCC4C5(C)CC(O)C(O)C(C)(CO)C5C(O)CC43C)C2C1C (configuration not stated) | 41% (inactive) | 78% (active) | 58.7% (inactive)
8 | Cc1ccc(N=Nc2ccc(O)c(C)c2)cc1 | 37% (inactive) | 51% (inactive) | 91.9% (active)
9 | On1cnc(=S)c2[nH]cnc21 | 60% (inactive) | 98% (active) | 7.7% (inactive)
10 | COc1cc(CNc2ccc(C(C)C)cc2)cc(OC)c1OC | -11% (inactive) | 32% (inactive) | 55.7% (inactive)
11 | Nc1ccc(CCl)cc1Cc1c(O)ccc2ccccc12 | 0% (inactive) | 61% (inactive) | 66.7% (inactive)
12 | COc1ccc(/C=C2\SC(=S)N(C=C3C(=O)NC(=S)NC3=O)C2=O)cc1OC | 7% (inactive) | 69% (inactive) | 68.3% (inactive)
13 | Nc1nc(N)c2cc(Sc3ccc4ccccc4c3)ccc2n1 | 60% (inactive) | 96% (active) | 83.8% (active)
14 | CC(=O)N1C(=O)/C(=C\C(=O)c2ccc([N+](=O)[O-])cc2)c2ccccc21 | 72% (active) | 98% (active) | 85.7% (active)
